Screening data (PubChem)
This is a sample that favours compounds with a hit; in the whole collection about 3.9% have one here.
KKLEB tox = cytotoxicity in KKLEB CF airway cells, primary screen, cytotoxicity control for CF NF-kB inhibitor project, cell-based, uHTS, fluorescence assay plates; activity change (cytotoxicity), % at 5 µM; KKLEB CF airway cells viability, ATPlite luminescence, overnight; stronger effect = lower value; cells stimulated with P. aeruginosa culture filtrate; actives 0.36% (n = 360,000);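 active = corrected activity change at or below -50% at 5 µM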
TROY signal inh = inhibitors of TROY-driven NF-kB signaling, primary screen, Q293 LMP1-TROYcd cells, NF-kB luciferase, uHTS. Q293 LMP1-TROYcd NF-kB luciferase reporter, 4 h. inhibition, % at 10 µM. actives 0.98% (n = 360,000). AID 1347056, 2019;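 active = compounds whose plate-normalised and pattern-corrected inhibition of the luciferase reporter signal at the single screening dose is 50% or more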
CF NFkB block = inhibitors of PAF-induced NF-kB signaling, primary screen, cell-based, GFP fluorescence, uHTS; KKLEB NF-kB-GFP reporter, GFP fluorescence overnight; inhibition, % at 5 µM; actives 0.86% (n = 360,000);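 active = at least 50% inhibition at 5 µM, scaled per plate between neutral and stimulator controls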;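 note: PAF is a Pseudomonas aeruginosa culture filtrate used as stimulus; plate controls were PAF-stimulated DMSO wells for no effect and unstimulated DMSO wells for full effect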
Peg3 prom inh = Peg3 promoter-driven luciferase inhibitors, primary screen, cell-based, HeLa, luciferase luminescence. HeLa PEG-Prom luciferase reporter, overnight. inhibition, % at 20 µM. actives 1.7% (n = 360,000). AID 588405, 2011;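 active = inhibition of at least 50% at 20 µM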
HIF-2a inh = HIF-2a reporter inhibitors, primary screen, luminescence, 786-0 RCC cells; 786-0 RCC cells HIF-2a reporter, luciferase luminescence, overnight; inhibition, % at 18.8 µM; actives 0.72% (n = 360,000); AID 624352, 2012;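 active = inhibition of the luminescence signal of 40% or more relative to plate controls, in a single-dose primary screen at 18.75 µM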
TWEAK Fn14 block = inhibitors of TWEAK-Fn14 signaling, primary screen, luciferase reporter cells, uHTS; actives 2% (n = 360,000); inhibition, % at 10 µM; AID 1159606, 2016; TWEAK-stimulated Fn14 reporter cells, luciferase luminescence, 8 h; in the data active = inhibition above about 50%
Mdm2 MdmX conf = retested Mdm2-MdmX interaction blockers, confirmation, cell-based, luminescence, single concentration, set 2. shares compounds with HIF-2a inh. SaOS-2 split-luciferase Mdm2/MdmX complementation. inhibition, % at 8 µM. actives 99% (n = 740);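 active = mean inhibition of the luminescence signal across two replicates at or above 26 percent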
Target sequence (O15151 whole entry, looked up): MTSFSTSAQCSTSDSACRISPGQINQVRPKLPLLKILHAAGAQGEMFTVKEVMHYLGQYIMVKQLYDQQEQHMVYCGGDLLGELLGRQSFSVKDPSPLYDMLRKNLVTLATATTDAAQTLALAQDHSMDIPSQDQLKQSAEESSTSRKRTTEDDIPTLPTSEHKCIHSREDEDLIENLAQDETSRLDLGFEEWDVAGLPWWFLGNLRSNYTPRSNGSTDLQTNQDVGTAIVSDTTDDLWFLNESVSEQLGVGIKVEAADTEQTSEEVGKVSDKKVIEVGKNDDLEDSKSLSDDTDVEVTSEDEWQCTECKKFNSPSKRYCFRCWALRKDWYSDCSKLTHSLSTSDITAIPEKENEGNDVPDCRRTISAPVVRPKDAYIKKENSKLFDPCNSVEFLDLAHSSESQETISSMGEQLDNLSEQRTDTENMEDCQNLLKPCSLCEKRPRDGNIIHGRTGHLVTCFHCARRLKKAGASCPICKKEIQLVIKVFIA
Target sequence (Q00987 whole entry, looked up): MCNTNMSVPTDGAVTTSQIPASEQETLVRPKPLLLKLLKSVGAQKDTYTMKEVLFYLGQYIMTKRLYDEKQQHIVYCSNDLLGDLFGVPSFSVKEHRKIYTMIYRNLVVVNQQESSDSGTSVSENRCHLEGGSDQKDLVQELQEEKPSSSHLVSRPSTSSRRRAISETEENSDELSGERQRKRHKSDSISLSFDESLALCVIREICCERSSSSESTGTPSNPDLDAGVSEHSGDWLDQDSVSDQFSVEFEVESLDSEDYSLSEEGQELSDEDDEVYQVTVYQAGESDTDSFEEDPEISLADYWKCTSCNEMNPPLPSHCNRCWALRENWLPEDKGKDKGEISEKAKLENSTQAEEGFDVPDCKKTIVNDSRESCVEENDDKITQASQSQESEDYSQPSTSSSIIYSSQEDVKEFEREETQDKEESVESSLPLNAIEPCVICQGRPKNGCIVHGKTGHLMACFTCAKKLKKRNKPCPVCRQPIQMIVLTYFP
HIF-2a conf = HIF-2a reporter inhibitor retest, confirmation, luminescence, 786-0 RCC cells; shares compounds with HIF-2a inh; HIF-2a luciferase reporter luminescence, overnight; inhibition, % at 18.8 µM; actives 56% (n = 1,800); AID 651580, 2012;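 active = mean inhibition across four replicates of at least 40 percent at the single tested concentration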
HIF-1a cs = HIF-1a luciferase reporter signal reduction – MiaPaCa-2 cells, single concentration, counter-screen for HIF-2a inhibitor project, confirmation; inhibition, % at 18.8 µM; MiaPaCa-2 HIF-1a luciferase reporter, desferoxamine, overnight; shares compounds with HIF-2a inh; actives 72% (n = 1,800);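 active = mean inhibition of the reporter signal across four replicates at the single tested dose of 50% or more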
* hit, by the source's call; / = no result shown.

SMILES | KKLEB tox | TROY signal inh | CF NFkB block | Peg3 prom inh | HIF-2a inh | TWEAK Fn14 block | HIF-2a conf | HIF-1a cs | others
CCOc1cccc(/C=N/Nc2ccc(S(=O)(=O)N(CC)CC)cn2)c1O | -30 | 8 | 17 | 39 | 26 | -11 | / | / | Mdm2 MdmX conf=91*
COc1ccc(C)cc1N1C(=N)/C(=C2/Nc3ccccc3S2)C(c2ccccc2)C1=O (stereo unspecified) | 0 | 7 | -6 | 91* | 83* | 31 | -11 | 88*
CC(=O)N(c1ccccc1Cl)S(=O)(=O)c1ccc(Cl)cc1 | -7 | 18 | 26 | 14 | 14 | 4 | / | /
Cc1ccc2c(c1)N(CCC(=O)NCc1ccccn1)C(=O)CO2 | 6 | 1 | 0 | 16 | 8 | 1 | / | /
CC(C)(C)c1ccc(Cn2nnc3c(=O)[nH]c(C4CCCN(C(=O)c5cccs5)C4)nc32)cc1 (stereo unspecified) | 5 | 14 | -2 | 39 | 43* | -4 | 14 | 84*
CCN(CC)C(=O)C1=C(C)N(CCCN2CCCC2=O)C(=O)C(CC(=O)NC2CC2)C1 (stereo unspecified) | -2 | -6 | 11 | -4 | 5 | -10 | / | /
COCc1nc2ccccc2n1Cc1ccccc1 | -2 | -9 | 9 | -16 | -74 | -21 | / | /
COC(=O)CCCNC(=O)CCc1nnc(-c2ccc(-c3ccccc3)cc2)o1 | 12 | -32 | -18 | -90 | 48* | 1 | 52* | 26
COC(=O)c1ccc2nc(Nc3nc4c(F)cc(F)cc4s3)sc2c1 | -20 | 92* | 38 | 75* | 90* | 105* | 94* | 90*
Cc1cc(C(=O)Nc2nncs2)oc1C | -8 | -7 | -13 | -30 | -33 | 6 | / | /
COc1ccc(Cl)cc1NC(=O)CN(C)CC(=O)Nc1c(C)n(C)n(-c2ccccc2)c1=O | 1 | 8 | 15 | 14 | 9 | 43 | / | /
O=C(/C(=C/c1ccc(Cl)cc1)c1nc2ccccc2[nH]1)c1ccccc1 | -82* | -52 | 89* | 108* | 91* | 79* | 43* | 105* | Mdm2 MdmX conf=103*
CCS(=O)(=O)c1nc(S(=O)(=O)c2ccc(C)cc2)c(N2CCOCC2)s1 | 10 | -9 | 3 | -8 | 11 | 14 | / | /
CC(C)c1cc(C(C)C)c(S(=O)(=O)NC(c2ccccn2)C23CC2C3)c(C(C)C)c1 (stereo unspecified) | / | 3 | / | / | 9 | 27 | / | /
O=C(c1cccs1)N1C[C@@H](O)[C@H](n2cc(-c3ccc(F)cc3)nn2)C[C@@H]1c1ccccc1 | -11 | 7 | -8 | 8 | -7 | -2 | / | /
CN(C)CCNC(=O)c1cccc(-c2cc(NC=O)c3ncc(-c4cccc(C(F)(F)F)c4)n3c2)c1 | -10 | -3 | 1 | 98* | 95* | -192 | 9 | 106*
COC(=O)C(=C/C(C)=C/c1cccnc1)C(=O)OC | 8 | 42 | 21 | 60* | 43* | 65* | 26 | 13
O=[N+]([O-])c1c(NCCCO)cc(Sc2ccc(Cl)cc2)c2nonc12 | 24 | 79* | -4 | 98* | 96* | 48 | 52* | 106*
CCN(CC)C(=O)CSc1nc(COc2ccccc2)nc2ccccc12 | -9 | -12 | 21 | 5 | -4 | -8 | / | /
Cc1cccc(N(C(=O)CNC(=O)c2ccco2)C(C(=O)NC2CCCCC2)c2cccnc2)c1 (stereo unspecified) | -3 | 11 | 0 | -9 | 19 | 12 | / | /
Cc1coc2cc3oc(=O)c(CC(=O)N[C@@H](CC(C)C)C(=O)O)c(C)c3cc12 | -8 | 3 | 5 | 4 | 46* | 2 | -2 | -3
CCOC(=O)c1c(S(=O)(=O)NCC(=O)N2CCN(c3cccc(OC)c3)CC2)c(C)n(C)c1C | 3 | 0 | 1 | 16 | 13 | 5 | / | /
Nc1ccccc1C=C1Cc2ccccc2C1=O | -7 | -9 | -59 | -244 | -211 | 44 | / | /
O=C(O)C1CC(=O)N(C2CCCCC2)C1c1ccccc1 (stereo unspecified) | 10 | 3 | -18 | 4 | 5 | 4 | / | /
CC(=O)Nc1ccc(Nc2cc(N3CCOCC3)c3nonc3c2[N+](=O)[O-])cc1 | -10 | -3 | -3 | 14 | 42* | -11 | 5 | 76*
SMILES | KKLEB tox | TROY signal inh | CF NFkB block | Peg3 prom inh | HIF-2a inh | TWEAK Fn14 block | HIF-2a conf | HIF-1a cs | others
COCCn1c(SCc2nc3scc(-c4ccc(Cl)cc4)c3c(=O)[nH]2)nnc1-c1cccc(C)c1 | 0 | 28 | -4 | 36 | 16 | 41 | / | /
CN(C1=C(N2CCOCC2)C(=O)c2ccccc2C1=O)c1ccccc1 | -28 | 12 | 36 | 20 | 26 | 27 | / | /
FC(F)(F)c1nnc2c(Sc3ccccn3)nc3ccccc3n12 | -10 | -26 | 47 | 24 | -45 | 20 | / | /
NC(=O)c1ccc(NC(=O)C#Cc2ccccc2)cc1 | 2 | -5 | 22 | 58* | -10 | 89* | / | / | Mdm2 MdmX conf=101*
O=C(CCl)N(Cc1ccccc1)c1ccccc1 | -46 | -27 | 70* | 40 | 28 | 24 | / | / | Mdm2 MdmX conf=103*
O=[N+]([O-])c1ccc2nc(-[n+]3c(-c4ccccc4)cc(-c4ccccc4)cc3-c3ccccc3)[nH]c2c1 | -17 | -7 | 23 | 32 | 16 | 40 | / | /
Oc1ccc(C[C@H]2CN([C@@H](Cc3ccccc3)CN3CCC[C@@H]3CN3C(=S)NC[C@@H]3Cc3ccccc3)C(=S)N2CC2CCCCC2)cc1 | -10 | 10 | 24 | -1 | 0 | 9 | / | /
Cc1ccc(Cl)cc1NC1=C/C(=N\S(=O)(=O)c2cccs2)c2ccccc2C1=O | -105* | 71* | 92* | 110* | 90* | 100* | / | / | Mdm2 MdmX conf=102*
Cc1ccc(C(=O)C2C(=O)C3CCC2C3)cc1 (stereo unspecified) | 13 | -19 | -22 | 38 | 46* | 63* | 2 | 10
COc1ccccc1Nc1nc(-c2ccccc2)nc2ccccc12 | -2 | 15 | -19 | 16 | -1 | 5 | / | /
Cc1ccc(C(=O)c2c(NC(=O)CSc3nnc(N)s3)sc3c2CCCC3)cc1 | 8 | -14 | -7 | 12 | 61* | 50 | 2 | 63*
O=C(O)CCSc1nc2ccccc2s1 | -2 | 69* | 9 | 47 | 89* | 92* | 97* | 92*
